# High-throughput results as filed in PubChem BioAssay.
# Insulin prom inh: TRM-6 insulin promoter activity inhibition; TRM-6 cells (human fetal islet line), insulin promoter-eGFP reporter, imaging; reporter expression induced with tamoxifen; inhibition, % at 2 µM; 130,000 tested, 0.9% active; AID 1273;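 active = inhibition above the mean plus 3 SD, with well images judged a real hit on visual review, cut at about 60% in these data, passing the limit was not always enough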
# bCat KO growth: beta-catenin-lacking colon tumor cell growth suppression; HCT116 beta-catenin knockout viability, CellTiter-Glo, 60 h; active compounds read low; viability, % at 10 µM; 140,000 tested, 1.5% active; AID 818;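 active = viability at or under a set limit, the compound median less 4 SD, cut at about 6% in these data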
# HCT116 PTEN-null: suppresses growth of cells with PTEN deletion; HCT116 PTEN-null viability, CellTiter-Glo, 60 h; active compounds read low; 140,000 tested, 1.2% active; viability, % at 10 µM; AID 827;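 active = viability at or below a set limit, 4 SD under the median of all tested compounds, cut at about 3.7% in these data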;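 also: PTEN knockout HCT116 line with beta catenin targeted HCT116 as companion control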
# L major viab: reduces viability of Leishmania major promastigotes; resazurin fluorescence viability; inhibition, % at 10 µM; 200,000 tested, 9% active; AID 1063; in the data active = inhibition above about 50%;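 also: promastigotes grown with compound for 44 hours at 28 °C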
# p97 ATPase inh: human p97 ATPase inhibition. AID 1481. inhibition, % at 8 µM. recombinant p97 ATPase, Kinase-Glo ATP luminescence, 3 h. 220,000 tested, 0.42% active; in the data active = inhibition above about 15%
# ROMK mod: modulators of human ROMK potassium channel; 130,000 tested, 2% active; B-score at 10 µM; Tet-inducible ROMK, thallium flux fluorescence; actives lie on both sides; P48048;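 active = signal ratio slope over the read window, or its plate-corrected B-score, at least 3 SD from the plate mean, either direction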;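 also: B-score of the F/F0 ratio slope over 7 to 12 s after thallium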
# Target sequence (P48048 whole entry, looked up): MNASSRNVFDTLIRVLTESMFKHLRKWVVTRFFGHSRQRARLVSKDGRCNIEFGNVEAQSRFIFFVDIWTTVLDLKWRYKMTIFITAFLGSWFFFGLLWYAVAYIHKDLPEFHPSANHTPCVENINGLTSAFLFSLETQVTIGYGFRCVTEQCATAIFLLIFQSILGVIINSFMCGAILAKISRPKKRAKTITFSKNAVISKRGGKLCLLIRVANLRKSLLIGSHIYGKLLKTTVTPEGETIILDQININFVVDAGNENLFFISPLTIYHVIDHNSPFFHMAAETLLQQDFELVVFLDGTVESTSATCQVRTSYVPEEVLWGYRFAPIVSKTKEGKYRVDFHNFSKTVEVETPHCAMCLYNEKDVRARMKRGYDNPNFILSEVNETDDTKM
# A number is an active result; n = inactive; x = no result shown; ! = not confirmed by another sample. Hits are enriched below; roughly 10% of the tested compounds scored in any of these assays.
SMILES,Insulin prom inh,bCat KO growth,HCT116 PTEN-null,L major viab,p97 ATPase inh,ROMK mod
CC1CC(C)CN(CCOCCSc2ccccc2)C1 (stereo unspecified),x,n,n,89,n,x
CC(=O)NC(=S)Nc1sc2c(c1C(N)=O)CCC(C)C2 (stereo unspecified),x,x,x,n,n,x
CCCCSCCCNC(=O)Nc1ccc(CC)cc1,n,x,x,n,n,n
COc1ccc2c(C=Nc3c(C)n(C)n(-c4ccccc4)c3=O)c(O)n(Cc3ccco3)c(=O)c2c1,n,n,n,76!,n,n
O=C(c1nc2ncccn2n1)N1CCN(c2ccc(F)cc2)CC1,n,n,n,n,n,x
Cc1nnc(Sc2cc(NCCCO)c([N+](=O)[O-])c3nonc23)s1,x,x,x,n,n,n
O=C(N/N=C/c1ccc([N+](=O)[O-])cc1)c1cc(C2CC2)nc2ccccc12,x,x,x,x,n,x
O=C(CSCc1ccccc1)N/N=C/c1ccc(OCC(=O)N2CCCCC2)cc1,n,n,n,56.7,n,x
O=C(Nc1nc(-c2ccccn2)cs1)c1ccc(Cl)s1,x,n,n,100,n,x
Cc1ccc(S(=O)(=O)Cn2nnnc2C(C(C)C)N2CCN(c3nc4ccccc4s3)CC2)cc1 (stereo unspecified),n,n,n,99,n,x
O=C(COC(=O)c1ccc(CSc2ccc(Cl)cc2)cc1)Nc1ccccc1,x,n,n,n,n,x
Cc1nc(-c2ccccc2)cc(=O)[nH]1,x,n,n,n,n,n
O=C(CCC(=O)N1CCN(S(=O)(=O)c2ccc(Cl)cc2)CC1)Nc1ccc(Cl)cc1Cl,n,n,n,n,n,n
CCc1ccccc1NC(=S)N(Cc1ccco1)C(C)c1cccs1 (stereo unspecified),n,x,x,n,n,n
N/C(=N\OC(=O)/C=C/c1ccccc1Cl)c1ccccn1,x,x,x,n,n,n
O=C(c1ccc(S(=O)(=O)N2CCCCCC2)cc1)N1CCC(CN2C(=O)c3cccc4cccc(c34)C2=O)CC1,x,n,n,80,n,n
Cc1cc(C)n(-c2ccc3cccc(NS(C)(=O)=O)c3n2)n1,n,3.6,n,n,n,n
c1ccc(SCCOCCn2cncn2)cc1,n,n,n,n,n,x
CC1CCCCN1CC(=O)Nc1ccccc1Sc1ccccc1 (stereo unspecified),n,n,n,n,n,n
COc1ccc(C(=O)CN2C3=NCCCN3c3ccccc32)cc1OC,n,n,n,n,n,n
CO/N=C(\Cn1ncc(NC2CCCCC2)c(Br)c1=O)c1ccc(Cl)cc1,n,n,n,n,n,n
CC[n+]1c(/C=C(\C)OC)sc2ccccc21,n,x,x,n,n,n
O=C(CN1CCN(Cc2ccccc2)CC1)Nc1ccc(S(=O)(=O)N2CCOCC2)cc1,n,n,n,n,n,x
CCN1CCN(CC(O)COC(c2ccccc2)c2ccccc2)CC1 (stereo unspecified),n,x,x,n,n,n
COC(=O)c1[nH]c2ccccc2c1NC(=O)CN1CCN(C(=O)c2ccco2)CC1,91,n,n,n,n,x
SMILES,Insulin prom inh,bCat KO growth,HCT116 PTEN-null,L major viab,p97 ATPase inh,ROMK mod
CS(=O)(=O)c1ccc(Sc2nc3ccccc3s2)c([N+](=O)[O-])c1,x,n,n,80,n,x
O=C(CCl)c1ccc2c(c1)CCN2C(=O)C1CCCCC1,n,x,x,100,n,x
CC(C)CC(=O)Nc1cc([N+](=O)[O-])ccc1Cl,x,n,n,n,n,n
Cc1cc(C)c(S(=O)(=O)N2CCN(CCN3C(=O)c4cccc5cccc(c45)C3=O)CC2)cc1[N+](=O)[O-],n,n,n,53,n,n
CC1(C)CC(=O)C(=C2SCCCS2)C(=O)C1,n,n,n,n,n,n
N#C/C(=C\c1cccc(NC(=O)c2ccccc2Cl)c1)C(=O)NCCc1ccccc1,x,1.2,1.5,99,n,x
Cc1nnsc1SCC(=O)O,n,n,n,n,n,x
CCC(COC)NCc1cn(-c2ccc(OC)cc2)nc1-c1cccc(F)c1 (stereo unspecified),x,x,x,n,n,n
COc1ccc(C(=O)/C(C#N)=N/Nc2cccc([N+](=O)[O-])c2)cc1,x,x,x,n,n,7.6
N#C/C(=C/c1ccccc1)C(=O)NCc1ccccc1,x,x,x,n,n,x
COC(=O)c1ccc2c(=O)[nH]c(CSc3nc(C)cs3)nc2c1,n,x,x,n,n,n
O=C(CSc1cccc(C(F)(F)F)c1)Nc1cc(S(=O)(=O)N2CCCC2)ccc1Cl,n,n,n,55,n,n
CC(=O)c1ccc(NC(=S)NCCCn2ccnc2)cc1,x,x,x,n,n,n
Cc1ccc(Cl)cc1NC(=S)N(Cc1ccccc1)Cc1cccnc1,x,x,x,99.2,n,n
CCC(C)(C)C1CCC(=NNC(=S)Nc2cccnc2)CC1 (stereo unspecified),x,x,x,n,n,n
Cc1cccc(NC(=S)NN(Cc2ccccc2)c2ccccc2)c1C,x,n,n,56,n,n
CCCCCC(=O)N/N=C(\C)c1ccc(Cl)cc1,100.0,n,n,n,n,x
CCOC(=O)Cc1cc(-c2ccc(OC)cc2)nc2ccc3ccccc3c12,n,n,n,99,n,n
CC(=O)NCc1ccc(S(=O)(=O)NC(C(=O)O)C(C)C)cc1 (stereo unspecified),n,x,x,n,n,n
COc1ccccc1N(CC(O)CN(c1ccccc1)S(C)(=O)=O)S(=O)(=O)c1ccccc1 (stereo unspecified),n,n,n,n,n,x
O=C(OCc1cc(=O)n2c(n1)sc1ccccc12)c1ccc(O)cc1,n,n,n,59,n,n
O=C(NNC(=S)NC(=O)c1cccs1)c1ccc(NC(=O)c2ccccc2)cc1,n,n,n,99.2,n,x
COc1ccc(/C=C2\SC(=S)N(CC(=O)N3CCN(C)CC3)C2=O)cc1,x,x,x,x,n,x
O=C(COc1cccc(Cl)c1)Nc1ccc2c(c1)CCC2,n,n,n,56.0,n,n
COc1ccc(N2CCN(C3CC(=O)N(Cc4ccccc4)C3=O)CC2)cc1 (stereo unspecified),x,x,x,n,n,n
COc1ccc(NC(=S)N(CCc2c(C)[nH]c3ccc(C)cc23)Cc2cccnc2)cc1,n,n,n,100,n,n
COc1ccc(OC)c(Nc2nc(NCc3ccco3)nc(N)c2[N+](=O)[O-])c1,x,x,x,x,n,n
COc1ccc(Cn2cc3c(-c4ccc(F)cc4)nnc-3c3cc(OC)c(OC)cc32)cc1,x,1.8,2.1,n,n,x
N/C(Cc1ccc(Cl)cc1)=N\OC(=O)c1cccc2ccccc12,n,n,n,99,n,x
COc1ccccc1-c1c(C)oc2cc(OCC(=O)OCc3ccccc3)ccc2c1=O,n,n,n,87.1,n,n
